Only some compounds are listed: those with a hit (about 5.7% of all), similar ones and a draw of the others.
MPTP inh: permeability transition pore inhibition | isolated mouse mitochondria, Ca2+ swelling absorbance, 30 min | inhibition, % at 10 µM | actives 1.4% (n = 360,000) | AID 602449;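 active = inhibition of 50% or more, scaled per plate between neutral and stimulator controls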;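 also: 0% = DMSO wells given calcium and 100% = 1 mM EGTA wells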
rCAG binder: molecules binding r(CAG) RNA repeats; r(CAG) RNA repeat, TO-PRO-1 dye displacement fluorescence; inhibition, % at 3 µM; actives 1.3% (n = 370,000); AID 651821;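 active = inhibition above the plate cutoff, the mean of all test compounds on that plate plus 3 SD, cut at about 35% in these data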;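 also: 0% = DMSO alone and 100% = 100 µM mitoxantrone as full dye displacement; higher means more dye released from RNA so lower well fluorescence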
GRIN3A LBD mod: NR3A (human) ligand-binding domain modulation; NR3A LBD differential scanning fluorimetry, Tm shift; 0% = protein alone, 100% = glycine-bound protein; Tm shift relative to glycine control, % at 25 µM; actives 2.5% (n = 340,000);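 active = melting temperature shift of at least 10% of the positive control shift, at one fixed dose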
FAS TE block: blocks the thioesterase domain of human fatty acid synthase; P49327; recombinant FAS-TE, OMFH fluorogenic substrate, fluorescence endpoint; inhibition, % at 15 µM; actives 0.67% (n = 360,000); AID 602261;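 active = compounds whose normalised, plate-corrected inhibition of enzyme fluorescence in the single-dose primary screen is 50% or more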;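 also: 0% = DMSO with enzyme and 100% = substrate without enzyme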
Myeloid diff MLP: myeloid differentiation induction; ER-HoxA9 myeloid progenitors, lysozyme-GFP differentiation, flow cytometry; calls only at 10 µM; actives 1% (n = 360,000); AID 624256;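 active = normalized GFP-positive differentiation at or above the plate's own cutoff, the solvent-only control mean plus 3 SD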;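 also: cells exposed to compound for four days before flow analysis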
FAS-TE inh conf: confirmation of human fatty acid synthase thioesterase inhibitors; actives 45% (n = 2,300); recombinant FAS-TE, OMFH fluorogenic substrate, fluorescence; inhibition, % at 15 µM; shares compounds with FAS TE block; AID 624325;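 active = compounds inhibiting the enzyme by at least 50% at 15 µM in any one of the replicates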;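 also: 0% = enzyme with DMSO only and 100% = wells lacking enzyme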
Starred values were filed as active, the others as inactive; i = inactive; nt = not tested or not shown; + = active, no number.

SMILES	MPTP inh	rCAG binder	GRIN3A LBD mod	FAS TE block	Myeloid diff MLP	FAS-TE inh conf
CN1CCN(S(=O)(=O)c2cccc(C(=O)Nc3cccc([N+](=O)[O-])c3)c2)CC1	3.5	4.9	16.9*	2.9	i	nt
O=C(N/C(=C\c1ccc(Br)cc1)C(=O)N1CCOCC1)c1ccc([N+](=O)[O-])cc1	-0.9	2.5	1.0	91.1*	i	92.8*
COc1ccc(CNC(=O)CC2C[C@H](C(=O)N3CCOCC3)[C@@]3(CCC4CCCC4)c4[nH]c5ccccc5c4CCN3C2=O)cc1OC (stereo partly drawn)	-0.3	2.3	-0.3	77.2*	i	87.9*
O=C(NCc1ccc2c(c1)OCO2)C1CCCCC1	-0.1	-0.7	1.4	-4.3	i	nt
COC(=O)[C@@]1(C(C)C)N=C(c2cc(OC)c(OC)c(OC)c2)[C@]2(O1)C(=O)N(Cc1ccc(OC)cc1)c1ccc(Br)cc12	-0.6	3.7	nt	53.1*	i	14.4
COc1ccc(-c2csc3nc(-c4ccccc4F)oc(=O)c23)cc1	1.6	3.5	1.2	62.2*	i	51.2*
CCOc1cc(NC(=O)c2ccco2)c(OCC)cc1NC(=O)c1ccco1	-3.4	1.8	0.6	-1.0	nt	nt
CCCCC(CC)C(=O)Nc1cc([N+](=O)[O-])ccc1F (stereo not drawn)	2.8	-2.0	0.9	79.3*	i	70.8*
O=C(Nc1nc(-c2cccc([N+](=O)[O-])c2)cs1)C(c1ccccc1)c1ccccc1	3.8	9.2	-1.0	52.2*	i	12.4
O=C(O)CC(NC(=O)CC(c1ccccc1)c1ccccc1)c1cccc([N+](=O)[O-])c1 (stereo not drawn)	0.5	16.6	0.0	56.4*	i	65.5*
CCn1c(SCC(=O)Nc2ncc(C(F)(F)F)cc2Cl)nnc1-c1ccccc1	2.3	-6.8	-2.5	69.8*	i	73.1*
O=[N+]([O-])c1ccc(Cn2cc(-c3cccc(C(F)(F)F)c3)nn2)cc1	2.2	-1.3	-4.4	54.7*	i	4.0
Cc1ccc(N2C(=N)/C(=C3/Nc4ccccc4S3)C(c3ccccc3)C2=O)cc1 (stereo not drawn)	-2.4	5.3	-1.0	63.2*	i	11.8
COc1ccc(S(=O)(=O)N2CCOCC2)cc1NC(=O)CSc1n[nH]c(C(C)C)n1	-1.4	7.3	-0.5	-15.0	i	nt
COc1ccccc1NS(=O)(=O)c1cc(NC(=O)c2ccccc2C)ccc1N1CCOCC1	0.6	7.1	-4.8	53.3*	i	14.9
Oc1ccc(C[C@@H]2CNCCN2CC2CCCCC2)cc1	2.6	10.7	-0.8	-3.3	i	nt
CC1(C)C(=O)Nc2ccccc2N1C(=O)COC(=O)COc1ccc(C#N)cc1	2.3	-1.7	0.3	-3.3	i	nt
Cc1nn(-c2ccccc2)c(C)c1/C=N\N1CCN(Cc2ccccc2Cl)CC1	nt	-1.3	nt	nt	nt	nt
O=C1C2C(c3ccccc3)(C(=O)N1c1ccc(Cl)cc1)C2(c1ccccc1)c1ccccc1 (stereo not drawn)	-0.7	9.4	-2.7	59.7*	i	26.6
O=C(Oc1cccc(/C=N/Nc2nc(Nc3ccccc3)nc(N3CCOCC3)n2)c1)c1ccco1	-1.2	8.5	6.4	61.9*	i	36.4
CCn1c2ccccc2c2cc(NC(=O)COC(=O)c3cc(OC)c(OC)cc3OC)ccc21	-0.5	1.6	-0.9	63.5*	i	30.0
O=C(NC1CCCN(CCc2ccccc2)C1)c1c[nH]c2ccccc12 (stereo not drawn)	0.5	-3.0	-1.4	-9.1	i	nt
COc1ccc(NS(=O)(=O)c2cc(NC(=O)COc3ccc(OC)cc3)ccc2N2CCOCC2)cc1	-1.4	9.1	2.8	53.0*	i	23.7
COc1cc(NC(=O)Cn2cnc3c(NCc4ccccc4)ncnc32)cc(OC)c1OC	-1.0	1.4	1.2	-6.1	i	nt
C=CC(=O)NC1CCCCN(C)C1=O (stereo not drawn)	nt	21.4	nt	nt	nt	nt
SMILES	MPTP inh	rCAG binder	GRIN3A LBD mod	FAS TE block	Myeloid diff MLP	FAS-TE inh conf
CCOC(=O)c1c(-c2ccccc2)csc1NC(=O)c1cc2ccccc2oc1=O	3.0	1.1	8.2	15.3	i	nt
CCOC(=O)c1c(NC(=O)c2ccc(N3C(=O)[C@@H]4[C@H](C3=O)[C@H]3C=C[C@@H]4C3)cc2)sc2c1CCCC2	-0.2	2.6	0.4	61.9*	i	8.8
O=S1(=O)c2ccc(N3CCSCC3)cc2Oc2ccccc2CN1Cc1cn(Cc2ccc(F)cc2)nn1	nt	7.1	nt	nt	nt	nt
COc1cc(NS(=O)(=O)c2ccc(NC(=S)Nc3ccccc3)cc2)nc(OC)n1	-1.1	2.8	-2.3	-3.6	i	nt
Cc1c(Br)c([N+](=O)[O-])nn1CC(=O)N1CCc2ccccc2C1	1.2	1.6	9.9	64.2*	i	59.5*
COc1cccc(-c2cnc3c(NC=O)cc(-c4cc(OC)c(OC)c(OC)c4)cn23)c1	-0.8	10.3	nt	21.2	+	nt
COc1ccc(-c2cc(-c3nnc(SCC(=O)Nc4cccc(Cl)c4C)n3N)[nH]n2)cc1	nt	13.3	nt	nt	nt	nt
COc1ccc2nc3n(c(=O)c2c1)-c1ccc(Cl)cc1C(=O)NC3Cc1ccc(O)cc1 (stereo not drawn)	-1.1	3.9	0.2	-3.2	i	nt
Cc1[nH]nc2c1C(c1ccc3c(c1)OCO3)N(Cc1ccccc1)C2=O (stereo not drawn)	nt	4.0	nt	nt	nt	nt
CCn1cc(C(=O)NCc2ccc3c(c2)OCO3)c(=O)c2cc(S(=O)(=O)N3CCOCC3)ccc21	2.0	12.3	0.6	6.3	i	nt
O=C(Nc1ccccn1)c1cccc(S(=O)(=O)N2CCc3ccccc3C2)c1	1.9	-0.5	5.3	12.0	i	nt
O=C(C1CCCN(S(=O)(=O)c2cccc3nonc23)C1)N1CCN(c2ccccc2Cl)CC1 (stereo not drawn)	0.8	5.0	-1.5	18.3	i	nt
Cc1cc(S(=O)(=O)c2ccc(Cl)cc2)nc(S(=O)(=O)c2ccc(Cl)cc2)c1C#N	-2.2	17.6	nt	68.6*	i	71.6*
COCc1[nH]nc2c1C(c1ccc3c(c1)OCO3)N(c1ccc(OC)cc1)C2=O (stereo not drawn)	nt	3.9	nt	nt	nt	nt
Cc1ccccc1-n1cnc2c(sc3nc(N4CCOCC4)c4c(c32)CCCC4)c1=O	6.2	6.4	-0.2	65.8*	i	13.2
COC(=O)[C@]12C[C@H](CC(=O)NCc3cccc(C(F)(F)F)c3)C(=O)N(CCc3ccc(OC)c(OC)c3)C1=C[C@H](COCc1ccccc1)O[C@@H]2C	nt	1.5	nt	nt	nt	nt
CC(C)NC(=O)c1cc(-n2cnnc2)ccc1Cl	-1.6	1.6	11.2*	-7.8	i	nt

Screening results deposited in PubChem BioAssay by several laboratories.
